Measurements taken from PubChem BioAssay.
Potency and affinity values are given separately. Calls of active or inactive are those of the source. The limit is not given here; nearly all actives have IC50 up to about 0.91 µM.

biological target: Calcium-dependent protein kinase 4 (Plasmodium falciparum (isolate 3D7)) (UniProt Q8IBS5); assay: PfCDPK4 kinase inhibitors, biochemical, TCAMS library (AID 1159588); conditions: recombinant PfCDPK4, Kinase-Glo ATP depletion luminescence
Sequence (Q8IBS5 whole entry, looked up): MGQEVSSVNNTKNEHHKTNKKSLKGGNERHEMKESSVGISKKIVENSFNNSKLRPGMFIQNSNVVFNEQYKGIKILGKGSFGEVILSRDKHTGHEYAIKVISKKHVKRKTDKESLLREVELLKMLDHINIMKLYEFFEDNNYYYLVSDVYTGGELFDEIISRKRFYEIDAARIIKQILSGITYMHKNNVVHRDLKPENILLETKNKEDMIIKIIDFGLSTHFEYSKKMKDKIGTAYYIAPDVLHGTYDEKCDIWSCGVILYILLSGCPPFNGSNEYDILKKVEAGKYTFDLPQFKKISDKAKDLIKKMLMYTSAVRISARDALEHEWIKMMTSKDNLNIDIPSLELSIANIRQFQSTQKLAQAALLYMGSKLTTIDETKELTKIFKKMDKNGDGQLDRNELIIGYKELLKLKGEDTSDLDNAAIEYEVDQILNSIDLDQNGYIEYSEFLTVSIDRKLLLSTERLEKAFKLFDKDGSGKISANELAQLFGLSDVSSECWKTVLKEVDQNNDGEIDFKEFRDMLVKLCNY

outcome, inactive:
Cc1cccc(NC(=O)NC2CCN(CCCCCNC(=O)/C=C/c3ccc(Cl)c(Cl)c3)CC2)c1
CCOC(=O)c1ccc(N=C2SC(=Cc3cc(Br)ccc3O)C(=O)N2C)cc1
Cc1cc(N(C)C)nc(Nc2ccc(NC(=O)CCc3ccccc3)cc2)n1
O=C(NC1CCCC1)c1ccc(N2CCC(NCc3cccc(C(F)(F)F)c3)CC2)cc1
Cc1cccc2[nH]c(-c3ccc(-c4ccc(NC(=O)Nc5ccc(Cl)c(Cl)c5)cc4)cc3)nc12
CNCCNCc1cccc(-c2cccc(-c3nc4c(C)cccc4[nH]3)c2)c1
NC1=NC2(CCCCC2)N(OCCOc2ccc(Cc3ccccc3)cc2)C(N)=N1
CCCC(C)Nc1nc(C)cc(N[C@@H](CC(C)C)C(=O)Nc2ccc(OC)cc2)n1 (stereo not given in full)
Nc1nccc2ccc(-c3cccc(O)c3)cc12
CN(Cc1cc(C(F)(F)F)cc(C(F)(F)F)c1)C(=O)C(Cc1ccc(F)cc1)C1CCCNC1 (stereo not given)
COc1ccc(-c2c(-c3ccc(OCc4ccccc4)cc3O)n[nH]c2C(F)(F)F)cc1
Cc1nc(C)c(CC(=O)Nc2ccc(-c3cccc(-c4nc5ccc(C(F)(F)F)cc5[nH]4)c3)cc2)s1
CC(Cc1ccc(Cl)cc1)Nc1nc(NC2CCCC2)nc(N2CCC(C#N)(c3ccccc3)CC2)n1 (stereo not given)
O=C(c1cc2ccccc2o1)N1CCc2cc3nccc(N4CCN5CCC[C@H]5C4)c3cc21
COc1cc(NC(=O)Nc2ccc(Br)cc2C(=O)Nc2ccc(Br)cc2)cc(OC)c1OC
COc1ccc2nccc([C@@H](O)CN3CCC(NC/C=C/c4cccnc4)CC3)c2c1
CC(C)(C)C(=O)Nc1ccc(C(=O)Nc2cccc(-c3nc4ccccc4[nH]3)c2)cc1
COc1ccc(Nc2ncc3c(-c4cccc(NC(=O)Cc5ccc(F)cc5)c4)c[nH]c3n2)cc1OC
OCC1CCN(Cc2ccc(-c3ccc(-c4nc5ccc(C(F)(F)F)cc5[nH]4)cc3)cc2)CC1
CN(C)CCOc1cc(NC(=O)Nc2ccc(Cl)cc2C(F)(F)F)ccc1I
NC(N)=NN=CC(=O)Nc1cccc(C(F)(F)F)c1
Cc1cc(Nc2cccc(C(F)(F)F)c2)nc(NCc2ccccc2)n1
COc1ccc2nccc([C@@H](O)CN3CCC(NCc4cc5c(Cl)cccc5[nH]4)CC3)c2c1
Fc1ccc2[nH]c3c(NCCCN4CCOCC4)ncnc3c2c1
Cc1cc(N2CCC(C)CC2)nc2cc(O)ccc12
COc1ccc2nccc([C@@H](O)CN3CCC(NCc4ccc5sc(=O)[nH]c5c4)CC3)c2c1
COc1ccc(S(=O)(=O)N(CC(=O)NN=C(C)c2cccs2)c2cc(C)cc(C)c2)cc1OC
CC(C)CNCc1ccc(-c2ccccc2CNC2CCN(Cc3ccccc3)CC2)cc1
COc1ccc(CCn2c(=N)c(C(=O)NCc3cccnc3)cc3c(=O)n4ccccc4nc32)cc1
Cc1ccccc1C(O)CNc1ccnc(Nc2cccc(C#N)c2)n1 (stereo not given)
COc1ccc(NC(=O)NC2CCN(c3ccnc4cc(Cl)ccc34)CC2)cc1
COc1ccccc1C(=O)Nc1cccc(N2CCC(NCc3ccc(-n4cccn4)cc3)CC2)c1
CC(C)(C)CCN1CCC(NC(=O)c2ccc(-c3cccc(C(F)(F)F)c3)s2)CC1
N#Cc1ccc(-c2nc(CO)c(C(=O)NCCCCN3CCC(c4ccc5c(c4OCC(N)=O)CCCC5)CC3)s2)cc1
O=C(/C=C/c1ccc(Cl)c(Cl)c1)NCCCCCN1CC[C@H](NC(=O)Nc2ccc(Oc3ccccc3)cc2)C1
COCCC[C@H]1C(=O)O[C@H]2CCC[C@@H]21
CN(C)Cc1ccc(-c2cccc(NC(=O)c3ccc(Cl)cc3)c2)cc1
O=C(NCCCCCN1CCC(c2c[nH]c3ccccc23)CC1)Nc1cccc(Cl)c1
Fc1ccc2nc(-c3ccc(-c4ccc(CNCc5ccccc5)cc4)cc3)[nH]c2c1
CN(C)c1ccc(N=C2N=C(Nc3ccc(N(C)C)cc3)c3ccccc32)cc1
